According to PubChem BioAssay (Tox21):
Results filed as inconclusive are left out. Activity calls are given as the source filed them. Calls come from the whole dose curve; as a rule, active = well fitted curve in the direction sought with a large enough effect in the repeat runs; inconclusive = weak or mixed curves; inactive = no such curve, though single readings can be large; an effect the other way counts as inactive or inconclusive.

Assays:
[1] = qHTS RealTime-Glo MT Cell Viability Assay in HEK293 cells - 16 hour (AID 1224872); note: nearly all actives have a fitted effect of over 50% in size; note: potency is the fitted concentration of half-maximal effect
Outline: (§1)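 Assay medium contained NanoLuc luciferase plus cell-permeant prosubstrate, added with HEK293 cells at 600 cells/well. After 5 h at 37 C/5% CO2 compounds were added; plates stayed at 37 C for 40 h with serial luminescence reads.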

[2] = qHTS RealTime-Glo MT Cell Viability Assay in HepG2 cells - 8 hour (AID 1224873); note: nearly all actives have a fitted effect of over 55% in size; note: potency is the fitted concentration of half-maximal effect
Outline: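 HepG2 cells (600/well) mixed with RealTime-Glo MT reagent, settled 5 h at 37 C/5% CO2 before compound addition. Nonlytic NanoLuc luminescence from viable-cell prosubstrate reduction read repeatedly during 40 h treatment at 37 C.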

[3] = qHTS RealTime-Glo MT Cell Viability Assay in HEK293 cells - 40 hour (AID 1224874); details: RealTime-Glo luminescence; max response: hits give low values; note: nearly all actives have a fitted effect of over 50% in size; note: potency is the fitted concentration of half-maximal effect
Outline: (§2)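 600 HEK293 cells per well, dispensed already mixed with RealTime-Glo MT reagents. Compound dosing came 5 h later. The same wells were read for luminescence at 0, 8, 16, 24, 32 and 40 h of exposure at 37 C.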

[4] = A CellTox Green Cytotoxicity Assay to monitor cytotoxicity in HEK293 cells - 24 hour (AID 1224875); note: nearly all actives have a fitted effect of over 45% in size; note: potency is the fitted concentration of half-maximal effect
Outline: (§3)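 Dead-cell fluorescence measured kinetically: asymmetric cyanine dye, HEK293, 600 cells/well, 5 h settle, 23 nL cpd/DMSO, 37 C, reads 0–40 h every 8 h.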

[5] = A CellTox Green Cytotoxicity Assay to monitor cytotoxicity in HepG2 cells - 16 hour (AID 1224876); note: nearly all actives have a fitted effect of over 45% in size; note: potency is the fitted concentration of half-maximal effect
Outline: (§4)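 First, HepG2 cells (600/well) mixed with reagent were plated; second, after 5 h at 37 C they received compounds via pintool; third, fluorescence was measured at 0 h through 40 h at 8 h intervals.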

[6] = qHTS RealTime-Glo MT Cell Viability Assay in HepG2 cells - 32 hour (AID 1224877); note: nearly all actives have a fitted effect of over 55% in size; note: potency is the fitted concentration of half-maximal effect
Outline: (§5)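 qHTS, HepG2, 600 cells/well, RealTime-Glo (NanoLuc + prosubstrate) added with cells; 5 h preincubation; DMSO compound addition; 37 C; luminescence at 0/8/16/24/32/40 h.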

[7] = A CellTox Green Cytotoxicity Assay to monitor cytotoxicity in HepG2 cells - 24 hour (AID 1224878); note: nearly all actives have a fitted effect of over 45% in size; note: potency is the fitted concentration of half-maximal effect
Outline: as §4

[8] = A CellTox Green Cytotoxicity Assay to monitor cytotoxicity in HepG2 cells - 40 hour (AID 1224879); note: nearly all actives have a fitted effect of over 40% in size; note: potency is the fitted concentration of half-maximal effect
Outline: as §4

[9] = qHTS RealTime-Glo MT Cell Viability Assay in HEK293 cells - 0 hour (AID 1224880); note: top concentration of the series differs between compounds; nearly all actives have a fitted effect of over 45% in size
Outline: as §2

[10] = A CellTox Green Cytotoxicity Assay to monitor cytotoxicity in HEK293 cells - 32 hour (AID 1224881); note: nearly all actives have a fitted effect of over 40% in size; note: potency is the fitted concentration of half-maximal effect
Outline: as §3

[11] = A CellTox Green Cytotoxicity Assay to monitor cytotoxicity in HepG2 cells - 0 hour (AID 1224882); note: nearly all actives have a fitted effect of over 35% in size
Outline: as §4

[12] = qHTS RealTime-Glo MT Cell Viability Assay in HepG2 cells - 16 hour (AID 1224885); note: nearly all actives have a fitted effect of over 50% in size; note: potency is the fitted concentration of half-maximal effect
Outline: as §5

[13] = qHTS RealTime-Glo MT Cell Viability Assay in HEK293 cells - 24 hour (AID 1224886); note: nearly all actives have a fitted effect of over 50% in size; note: potency is the fitted concentration of half-maximal effect
Outline: as §1

[14] = qHTS RealTime-Glo MT Cell Viability Assay in HEK293 cells - 8 hour (AID 1224887); note: nearly all actives have a fitted effect of over 50% in size; note: potency is the fitted concentration of half-maximal effect
Outline: as §2

[15] = qHTS RealTime-Glo MT Cell Viability Assay in HepG2 cells - 0 hour (AID 1224889); note: nearly all actives have a fitted effect of over 50% in size
Outline: as §5

[16] = A CellTox Green Cytotoxicity Assay to monitor cytotoxicity in HepG2 cells - 8 hour (AID 1224890); note: nearly all actives have a fitted effect of over 45% in size; note: potency is the fitted concentration of half-maximal effect
Outline: as §4

[17] = qHTS assay to identify small molecule antagonists of the estrogen receptor alpha (ER-alpha) signaling pathway using the BG1 cell line in the presence of 0.1 nM 17-beta-estradiol - cell viability counter screen (AID 1259241); note: nearly all actives have a fitted effect of over 40% in size; note: potency is the fitted concentration of half-maximal effect
Outline: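 Measures cytotoxicity alongside the ER-alpha antagonist readout: VM7Luc4E2 cells, charcoal-stripped serum, 0.1 nM 17beta-estradiol final, 22 hr compound incubation at 37C, CellTiter-Fluor fluorescence.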

[18] = A CellTox Green Cytotoxicity Assay to monitor cytotoxicity in HepG2 cells - 32 hour (AID 1224883); note: nearly all actives have a fitted effect of over 50% in size; note: potency is the fitted concentration of half-maximal effect
Outline: as §4

[19] = A CellTox Green Cytotoxicity Assay to monitor cytotoxicity in HEK293 cells - 8 hour (AID 1224884); note: nearly all actives have a fitted effect of over 35% in size; note: potency is the fitted concentration of half-maximal effect
Outline: as §3

[20] = A CellTox Green Cytotoxicity Assay to monitor cytotoxicity in HEK293 cells - 16 hour (AID 1224888); note: nearly all actives have a fitted effect of over 35% in size; note: potency is the fitted concentration of half-maximal effect
Outline: as §3
% is set by controls: 0 for no effect and ±100 for the full control effect.

Cc1nn(-c2cc(NS(C)(=O)=O)c(Cl)cc2Cl)c(=O)n1C(F)F
inactive: Potency [1] | Potency [2] | max response [3] 1.81% | Potency [4] | Potency [5] | Potency [6] | Potency [7] | Potency [8] | Potency [9] | Potency [10] | Potency [11] | Potency [12] | Potency [13] | Potency [14] | Potency [15] | Potency [16] | Potency [17]

[O]=[Cr][O][Cr]=[O]
inactive: Potency [1] | Potency [2] | max response [3] 17.9% | Potency [4] | Potency [5] | Potency [6] | Potency [7] | Potency [8] | Potency [9] | Potency [10] | Potency [11] | Potency [18] | Potency [19] | Potency [12] | Potency [13] | Potency [14] | Potency [15] | Potency [16]

O=[N+]([O-])c1cccc2cccc([N+](=O)[O-])c12
inactive: Potency [1] | Potency [2] | max response [3] -12.3% | Potency [4] | Potency [5] | Potency [6] | Potency [7] | Potency [8] | Potency [9] | Potency [10] | Potency [11] | Potency [18] | Potency [19] | Potency [12] | Potency [13] | Potency [14] | Potency [15] | Potency [16]

C=Cc1cccc(CCl)c1
inactive: Potency [1] | Potency [2] | max response [3] 4.68% | Potency [4] | Potency [5] | Potency [6] | Potency [7] | Potency [8] | Potency [9] | Potency [10] | Potency [11] | Potency [18] | Potency [12] | Potency [13] | Potency [14] | Potency [15] | Potency [16] | Potency [17]

ClC1=C(Cl)[C@]2(Cl)[C@@H]3[C@H]4C[C@H]([C@@H]5O[C@H]45)[C@@H]3[C@@]1(Cl)C2(Cl)Cl
inactive: Potency [1] | Potency [2] | max response [3] 3.07% | Potency [4] | Potency [5] | Potency [6] | Potency [7] | Potency [8] | Potency [9] | Potency [10] | Potency [11] | Potency [18] | Potency [12] | Potency [13] | Potency [14] | Potency [20] | Potency [15] | Potency [16] | Potency [17]

CC(Cl)CCl (stereo unspecified)
inactive: Potency [1] | Potency [2] | max response [3] -4.79% | Potency [4] | Potency [5] | Potency [6] | Potency [7] | Potency [8] | Potency [9] | Potency [10] | Potency [11] | Potency [19] | Potency [12] | Potency [13] | Potency [14] | Potency [15] | Potency [16] | Potency [17]

[Cl][Hg][c]1ccccc1
active: Potency [1] 1.38 µM | Potency [2] 2.75 µM | Potency [3] 1.1 µM | Potency [4] 2.19 µM | Potency [5] 2.75 µM | Potency [6] 2.75 µM | Potency [7] 3.47 µM | Potency [8] 2.19 µM | Potency [10] 2.19 µM | Potency [18] 2.45 µM | Potency [12] 2.75 µM | Potency [13] 1.23 µM | Potency [14] 1.95 µM | Potency [16] 3.09 µM | Potency [17] 9.69 µM
inactive: Potency [9] | Potency [11] | Potency [19] | Potency [20]

O=S(=O)(O)F
inactive: Potency [1] | Potency [2] | max response [3] 6.96% | Potency [4] | Potency [5] | Potency [6] | Potency [7] | Potency [8] | Potency [9] | Potency [10] | Potency [11] | Potency [18] | Potency [19] | Potency [12] | Potency [13] | Potency [14] | Potency [20] | Potency [16] | Potency [17]

CCNS(=O)(=O)C(F)(F)C(F)(F)C(F)(F)C(F)(F)C(F)(F)C(F)(F)C(F)(F)C(F)(F)F
inactive: Potency [1] | Potency [2] | max response [3] 23.4% | Potency [4] | Potency [5] | Potency [6] | Potency [7] | Potency [8] | Potency [9] | Potency [10] | Potency [11] | Potency [19] | Potency [12] | Potency [13] | Potency [14] | Potency [20] | Potency [16] | Potency [17]

CCOP(=S)(OCC)Oc1cc(C)nc(N(CC)CC)n1
inactive: Potency [1] | Potency [2] | max response [3] 2.8% | Potency [4] | Potency [5] | Potency [6] | Potency [7] | Potency [8] | Potency [9] | Potency [10] | Potency [11] | Potency [18] | Potency [19] | Potency [12] | Potency [13] | Potency [14] | Potency [15] | Potency [16] | Potency [17]

Nc1cc(Cl)ccc1Cl
inactive: Potency [1] | Potency [2] | max response [3] 22.7% | Potency [4] | Potency [5] | Potency [6] | Potency [7] | Potency [8] | Potency [9] | Potency [10] | Potency [11] | Potency [19] | Potency [12] | Potency [13] | Potency [14] | Potency [20] | Potency [15] | Potency [16] | Potency [17]

Fc1ccc(C(OCCN2CCN(CCCc3ccccc3)CC2)c2ccc(F)cc2)cc1
active: Potency [1] 8.49 µM | Potency [2] 23.9 µM | Potency [3] 9.52 µM | Potency [4] 23.9 µM | Potency [5] 23.9 µM | Potency [6] 23.9 µM | Potency [7] 23.9 µM | Potency [8] 23.9 µM | Potency [10] 23.9 µM | Potency [18] 23.9 µM | Potency [19] 21.3 µM | Potency [12] 23.9 µM | Potency [13] 9.52 µM | Potency [14] 16.9 µM | Potency [20] 21.3 µM | Potency [16] 23.9 µM | Potency [17] 29.8 µM
inactive: Potency [9] | Potency [11] | Potency [15]

CNC(=O)Oc1cc(C)cc(C(C)C)c1
inactive: Potency [1] | Potency [2] | max response [3] 5.9% | Potency [4] | Potency [5] | Potency [6] | Potency [7] | Potency [8] | Potency [9] | Potency [10] | Potency [11] | Potency [18] | Potency [19] | Potency [12] | Potency [13] | Potency [14] | Potency [15] | Potency [16] | Potency [17]
